Source: PubChem BioAssay AID1845227 (National Center for Advancing Translational Sciences (NCATS), 2023)
Records with an inconclusive call do not appear. Calls of active or inactive are those of the source. Calls follow the shape of the dose curve; as a rule, active = well fitted inhibition curve with a large enough effect; inconclusive = small, poorly fitted or top-dose-only effect; inactive = no such curve, though single readings can be large or run the other way.

Each compound was assayed against Luciferin 4-monooxygenase (Photinus pyralis) (UniProt P08659) (assay: Confirmatory firefly luciferase (FLuc) qHTS assay for identification of artifact compounds). Details: purified FLuc enzyme, luminescence, 5 min; series mostly up to 38.9 µM.
Text: PI: Alexander Tropsha Ph.D. UNC Eshelman School of Pharmacy University of North Carolina, Chapel Hill, North Carolina Hits from high-throughput screening (HTS) of chemical libraries are often false positives due to their interference with the assay detection technology. In response to this problem, we generated the largest publicly available library of chemical liabilities and developed a free webtool to predict HTS artifacts, both of which are described herein. More specifically, we generated, curated, and integrated HTS datasets for thiol reactivity, redox activity, and luciferase (firefly and nano) activity. Using these curated datasets, we developed and validated several Quantitative Structure-Interference Relationship (QSIR) models to predict nuisance behavior. […] These models were employed for virtual profiling of the National Center for Advancing Translational Science's (NCATS) in-house library, and 256 compounds for each assay were selected for the experimental validation of nuisance behavior. The BA for these external predictions ranged from 58 to 78% for compounds within the applicability domains of the models. […] The models developed in this study, along with aggregation models previously developed by our group (SCAM Detective) were implemented in "Liability Predictor," an online tool which may be used as part of chemical library design or for triaging HTS hits. Both the models and the curated datasets are publicly available at https://liability.mml.unc.edu/.
PROTOCOL TABLE SEQUENCE No. (e.g., 1, 2, 3, etc.); […] (e.g., Cells, Incubation, Reagent, etc.); VALUE; DESCRIPTION. 1; Reagent; 3 uL; Luciferase substrate mixture. 2; Compounds and control; 16 nL; Kalypsis pin tool (Wako USA) equipped with a 1536-well pin head. 3; Incubation; 15 min. 4; Reagent; 1 uL; Luciferase enzyme. 5; Incubation; 5 min. 6; Detection; Luminescence, ViewLux microplate reader. NOTES (numbers refer to Sequence numbers above) 1. 3 uL of luciferase substrate mixture containing D-luciferin and ATP (final concentrations of 10 uM and 10 uM, respectively) in assay buffer (10 mM Mg-acetate, 0.01% Tween-20, 0.05% bovine serum albumin, 50 mM Tris acetate, pH 7.6) was dispensed into all wells of a 1536-well assay plate (solid-bottom white plate; Greiner Bio One, Monroe, NC). 2. A Wako Pin-tool (Wako Automation, Richmond, VA) was used to transfer 16 nL of compounds (consisting of 7-plates in qHTS format, final concentration range 18.3 nM to 114 uM) or control PTC124 (final concentration range 1.22 nM to 40 uM). 3. 15 min. incubation at room temperature protected from light. 4. 1 uL of luciferase enzyme (final concentration 10 nM, Photinus pyralis luciferase) or buffer was dispensed for a final assay volume of 4 uL. 5. Plates were centrifuged (121xg, 15 seconds) and incubated for 5 minutes. 6. Samples were read for luminescence on a ViewLux CCD imager (PerkinElmer). Data were normalized to no-enzyme (0% activity) and no-inhibitor (DMSO; 100%) controls and the resulting percent inhibition data were fitted to a 4-parameter Hill equation using NCATS in-house software.

Potency, inactive:
O=C(O)Cc1cc(F)c(S(=O)(=O)N2CCN(S(=O)(=O)c3ccc4c(c3)OCCO4)CC2)cc1F, COc1cc(=O)n2c(c1C(=O)N(C)Cc1nccs1)CCN(Cc1cc(C)cc(C)c1)CC2, C[C@@H]1O[C@H](O[C@@H]2C(O)[C@H](O)[C@@H](CO)O[C@H]2Oc2cc(O)c3c(=O)cc(-c4ccc(O)cc4)oc3c2)[C@H](O)[C@H](O)[C@H]1O (stereo not given in full), COc1ccc(C2C(C(=O)Nc3ccccc3)=C(C)Nc3c(C(=O)Nc4ccccc4)cnn32)cc1 (stereo not given), CCOC(=O)c1c(C)[nH]c(C)c1S(=O)(=O)N1CCC(C(=O)NCc2ccc(OC)cc2)CC1, COc1ccc(-c2noc(N3CCC(C(=O)N4CCN(c5cccc(C)c5C)CC4)CC3)n2)cc1, Cc1ccc2oc(C(=O)Nc3ccc(S(=O)(=O)N(C)c4ccccc4)cc3)cc(=O)c2c1, COc1ccc(NC(=O)Cc2noc3ccc(C)cc23)cc1Cl, CC(=O)Nc1sc2c(c1-c1ccc(Cl)cc1)CCNC2, O=C(NCCS(=O)(=O)N1CCN(c2ccc(F)cc2)CC1)C1CC(=O)N(c2ccc(F)cc2)C1 (stereo not given), CCOc1ccc2c(c1)C(C)=CC(C)(C)N2, Cc1c(CCNC(=O)Cc2ccc(F)cc2)sc2nc(-c3ccc(F)cc3)nn12, COc1ccc(C2N(Cc3ccccc3)C(=O)c3ccccc3N2C)cc1COc1ccc(NC(C)=O)cc1 (stereo not given), Cc1ccc(-c2nc(S(=O)(=O)c3ccc(Cl)cc3)c(N3CCCCC3)o2)cc1, CCCCN(C)CCCNC(=O)CN1C(=O)COc2ccc(S(=O)(=O)N3CCC(C)CC3)cc21, CCCOC(=O)c1ccc(NC(=O)C2CC(=O)N(c3ccc(C)cc3)C2)cc1 (stereo not given), CCc1cccc(NC(=O)C2CCC(CNS(=O)(=O)c3csc(C(N)=O)c3)CC2)c1 (stereo not given), CCOc1ccc(OCC(=O)NCCS(=O)(=O)N2CCN(c3cccc(Cl)c3)CC2)cc1, Cc1ccc(NC(=O)CSc2ccc(-c3cccs3)nn2)cc1Cl, CC1OC(OCC2OC(Oc3cc(O)c4c(c3)OC(c3ccc(O)cc3)CC4=O)C(O)C(O)C2O)C(O)C(O)C1O (stereo not given), COCCn1c(C)cc(O)c(C(c2ccc(OC)cc2)N2CCN(c3ccccc3)CC2)c1=O (stereo not given), COc1ccc(Cn2c(CNS(=O)(=O)c3ccc(Cl)s3)nc3cccnc32)cc1, CCCCN(CCCNC(=O)c1cc(Nc2ccc(OC)c(OC)c2)nc2ccccc12)Cc1ccccc1, O=C(Nc1ccc(Br)cc1)c1cc(-c2cccs2)nc2ccccc12, CCCS(=O)(=O)N1CC(=O)N(c2ccc(C)cc2C)C(C)(C(=O)NC2CCCCCC2)C1 (stereo not given), Cc1ccc(OC(C)C(=O)NCC2(N3CCOCC3)CCCCC2)cc1C (stereo not given), CCCc1cc(=O)[nH]c(Nc2cc(C)ccc2OC)n1, COc1cccc(C2c3c(ncn(-c4cccc(C#N)c4)c3=N)Oc3ccc4ccccc4c32)c1 (stereo not given), COc1cccc(-c2nnc(Nc3nc4c(OC)cccc4s3)o2)c1, Cc1ccc2nc(-c3cccs3)c(Nc3ccccc3)n2c1, Cc1c(C(=O)N(C)C)sc2c1c(=O)n(-c1ccc(Cl)cc1)c(=O)n2Cc1ccccc1F, COC(=O)CN1C(=O)[C@@H]2[C@H](C1=O)[C@@H]1CC(C(=O)OC)=C[C@@H](C(=O)OC)C3C1=C(C(=O)C31CCCCC1)[C@@H]2C (stereo not given in full), O=C(Nc1cc(Cl)ccc1Cl)c1cc(S(=O)(=O)NCCc2ccccc2)ccc1F, CC1=CC23C(=O)C(C=C(CO)[C@@H](O)[C@]2(O)[C@H]1O)[C@H]1[C@@H](C[C@H]3C)C1(C)C (stereo not given in full), CCOC(=O)c1ccccc1Nc1cc(C)nc2nc(-c3ccco3)nn12, Cc1ccccc1NS(=O)(=O)c1ccc2[nH]c3c(c2c1)CCCCC3, Cc1ccc(NC(=O)c2ccc3[nH]c(C)cc(=O)c3c2)cc1, CCC(CC)c1nn2c(=O)cc(COc3ccc(NC(=O)c4ccccc4C)cc3)nc2s1, Cc1cccc(CSc2nc3cc(C(=O)NC4CCCC4)ccc3c(=O)n2Cc2ccccc2)c1, CO[C@@H]1[C@@H](O[C@@H]2O[C@H](C)[C@@H](O[C@H]3C[C@@](C)(O)[C@@H](OC(=O)CC(C)C)[C@H](C)O3)[C@H](N(C)C)[C@H]2O)[C@@H](CC=O)C[C@@H](C)C(=O)/C=C/C2OC2C[C@@H](C)OC(=O)C[C@H]1OC(C)=O (stereo not given in full)
